From PubChem BioAssay (NCATS)
“And” between values parts separate entries of the source, which are not always exact repeats. Equal entries are not always repeated. Results filed as inconclusive are left out. Entries that show only a call come without a potency. A structure can be active in one record and inactive in another. Unmarked numbers belong to inactive results. The source made the active and inactive calls. The call rests on the fitted dose curve; in most records, active means well fitted curve in the direction sought with a large enough effect; inconclusive means small, poorly fitted or top-dose-only effect, or another doubt; inactive means no such curve, though single readings can be large; an effect the other way counts as inactive or inconclusive.

What was measured:
Es-2 = experiment: Primary qHTS to identify gynecologic anti-cancer compounds using libraries of approved drugs and bioactive compounds (AID 1345084); conditions: Gynecologic cancer cell panel viability, ATPlite luminescence, 48 h; series mostly up to 57.5 µM; further: nearly all actives have a fitted effect of over 55% in size
Procedure, shortened: (§1)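 In this quantitative HTS, cell killing is estimated from loss of ATP-dependent luciferase light. Cells see five compound concentrations over a 48 h exposure.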

HeLa = experiment: as above; conditions: Gynecologic cancer cell panel viability, ATPlite luminescence, 48 h; series mostly up to 57.5 µM
Procedure, shortened: as §1

Hek293T = experiment: as above; conditions: Gynecologic cancer cell panel viability, ATPlite luminescence, 48 h, control line for the selectivity index; series mostly up to 57.5 µM
Procedure, shortened: as §1

JEG-3 = experiment: as above; conditions: Gynecologic cancer cell panel viability, ATPlite luminescence, 48 h; series mostly up to 57.5 µM
Procedure, shortened: as §1

OV90 = experiment: as above; conditions: Gynecologic cancer cell panel viability, ATPlite luminescence, 48 h; series mostly up to 57.5 µM
Procedure, shortened: as §1

PA-1 = experiment: as above; conditions: Gynecologic cancer cell panel viability, ATPlite luminescence, 48 h; series mostly up to 57.5 µM
Procedure, shortened: as §1

SKOV3 = experiment: as above; conditions: Gynecologic cancer cell panel viability, ATPlite luminescence, 48 h; series mostly up to 57.5 µM
Procedure, shortened: as §1

Tov-21-G = experiment: as above; conditions: Gynecologic cancer cell panel viability, ATPlite luminescence, 48 h; series mostly up to 57.5 µM
Procedure, shortened: as §1

Tov112D = experiment: as above; conditions: Gynecologic cancer cell panel viability, ATPlite luminescence, 48 h; series mostly up to 57.5 µM
Procedure, shortened: as §1

[1] = Drug repurposing screens with cells derived from glioblastoma tumor samples (AID 1345199); conditions: GBM patient neurospheres viability, ATP luminescence, 48 h; further: nearly all actives have a fitted effect of over 40% in size
Procedure, shortened: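 Primary testing used CD133+ neurospheres from four GBM patients, seven concentrations, 48 h exposure and ATP-based viability; confirmation added three slower-growing patient lines.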

[2] = at 45.9 µM (top of the series), tumour line B
[3] = at 45.9 µM (top of the series), tumour line D
[4] = at 46 µM (top of the series), tumour line A
[5] = at 46.1 µM (top of the series), tumour line C
Potency means the concentration at half of the fitted maximal effect.

Row | Compound | Potency (Es-2) | Potency (HeLa) | Potency (Hek293T) | Potency (JEG-3) | Potency (OV90) | Potency (PA-1) | Potency (SKOV3) | Potency (Tov-21-G) | Potency (Tov112D) | activity, negative = cell killing [1, 2] | activity, negative = cell killing [1, 3] | activity, negative = cell killing [1, 4] | activity, negative = cell killing [1, 5] | Potency ([1]; tumour line A) | activity, negative = cell killing ([1]; at 20 µM (top of the series), tumour line C) | activity, negative = cell killing ([1]; at 21.2 µM (top of the series), tumour line B) | activity, negative = cell killing ([1]; at 21.2 µM (top of the series), tumour line D) | activity, negative = cell killing ([1]; at 21.3 µM (top of the series), tumour line A) | Potency ([1]; tumour line B) | Potency ([1]; tumour line D)
1 | N#CCC(=O)NN | inactive | inactive | inactive | inactive | inactive | inactive | inactive | inactive | inactive | -9.6% | -5.43% | -40.8% | -7.01% |  |  |  |  |  |  | 
2 | CCN1CCN(C(=O)N[C@@H](C(=O)N[C@@H]2C(=O)N3C(C(=O)O)=C(CSc4nnnn4C)CS[C@H]23)c2ccc(O)cc2)C(=O)C1=O | inactive | inactive | inactive | inactive | inactive | inactive | inactive | inactive | inactive | -8.4% | 9.51% | -15% | 0.963% |  |  |  |  |  |  | 
3 | CCc1ccc(C(=O)C(C)CN2CCCCC2)cc1 (centres undefined) | inactive | inactive | inactive | inactive | inactive | inactive | inactive | inactive | inactive | -6.35% | -22.1% |  | -19% | 17.8 µM (active) |  |  |  |  |  | 
4 | OCc1ccccn1 | inactive | inactive | inactive | inactive | inactive | inactive | inactive | inactive | inactive | -0.907% | 14.9% | -24% | -5.53% |  |  |  |  |  |  | 
5 | CCCCC(CC)COC(=O)/C=C/c1ccc(OC)cc1 (centres undefined) | inactive | inactive | inactive | inactive | inactive | inactive | inactive | inactive | inactive | -11.8% | -6.07% | -26.1% | 6.67% |  |  |  |  |  |  | 
6 | Nc1ccc(S(=O)(=O)Nc2cnc3ccccc3n2)cc1 | inactive | inactive | inactive | inactive | inactive | inactive | inactive | inactive | inactive | 0.475% | 3.34% | -15.8% | 4.45% |  |  |  |  |  |  | 
7 | CCOc1cc(OCC)c(C(=O)CCC(=O)O)cc1OCC | inactive | inactive | inactive | inactive | inactive | inactive | inactive | inactive | inactive | -2.96% | -2.05% | -23.5% | -10.2% |  |  |  |  |  |  | 
8 | NC(=O)c1ccccc1O | inactive | inactive | inactive | inactive | inactive | inactive | inactive | inactive | inactive | -6.32% | 0.802% | -27.6% | 4.05% |  |  |  |  |  |  | 
9 | CCC(Cc1c(I)cc(I)c(N)c1I)C(=O)O (centres undefined) | inactive | inactive | inactive | inactive | inactive | inactive | inactive | inactive | inactive |  |  |  |  |  | 4.71% | 4.87% | 3.32% | -20% |  | 
10 | Oc1ccc(Cl)cc1Cc1cc(Cl)ccc1O | inactive | inactive | inactive | inactive | inactive | inactive |  | inactive | inactive |  |  |  |  |  |  |  |  |  |  | 
11 | C#C[C@]1(OC(C)=O)CC[C@H]2[C@@H]3CCC4=C/C(=N/O)CC[C@@H]4[C@H]3CC[C@@]21CC | inactive | 4.47 µM (active) | inactive | inactive | inactive | inactive | inactive |  |  |  |  |  | -21.9% | 8.91 µM (active) |  |  |  |  |  | 
12 | CC(C)CCCC(C)N (centres undefined) | inactive | inactive | inactive | inactive | inactive | inactive | inactive | inactive |  | -9.11% | -4% | -26.4% | -27% |  |  |  |  |  |  | 
13 | CN(Cc1ccc(C(C)(C)C)cc1)Cc1cccc2ccccc12 | inactive | inactive | inactive | inactive | inactive | inactive | inactive | inactive | inactive | -23.3% |  |  | -13.6% and -21.7% | 22.4 µM (active) |  |  |  |  | 12.6 µM (active) | 22.4 µM (active)
14 | CC(C)[C@@H]1CC[C@@H](C)CC1=O | inactive | inactive | inactive | inactive | inactive | inactive | inactive | inactive | inactive | -6.28% | -8.45% | -24.9% | -8.42% |  |  |  |  |  |  | 
15 | CC1=C(C(=O)O)N2C(=O)[C@@H](NC(=O)[C@H](N)c3ccccc3)[C@H]2SC1 | inactive | inactive | inactive | inactive | inactive | inactive | inactive | inactive | inactive | -0.246% | -6.88% | -19.6% | -1.45% |  |  |  |  |  |  | 
16 | O=C(O)P(=O)(O)O | inactive | inactive | inactive | inactive | inactive | inactive | inactive | inactive | inactive | -0.165% | -25% | -23.7% | 21.2% |  |  |  |  |  |  | 
